Counter-ions that a name gives are not always drawn.
test system: HeLa; experiment: nuclear count per well, robust Z-score vs DMSO; higher = more cells (less toxicity); conditions: 10 µM; 6 h
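Note: Hoechst-stained nuclei counted by automated confocal imaging of four fields per well in 384-well plates, with the robust Z-score based on the per-plate DMSO median and robust SD.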

Row | SMILES | nuclear count per well
1 | Cc1cn([C@H]2C[C@H](N=[N+]=[N-])[C@@H](CO)O2)c(=O)[nH]c1=O [Zidovudine (3'-Azido-3'-Deoxythymidine)] | 0.619
2 | CN[C@H]1CC[C@@H](c2ccc(Cl)c(Cl)c2)c2ccccc21 | 0.399
3 | CN(CCOc1ccc(CC2SC(=O)NC2=O)cc1)c1ccccn1 (stereo not given) [Rosiglitazone] | 1.01
4 | C[C@@H](O)[C@H]1C(=O)N2C(C(=O)O)=C(S[C@@H]3CN[C@H](CNS(N)(=O)=O)C3)[C@H](C)[C@H]12 [Doripenem] | -0.646
5 | CO[C@H]1/C=C/O[C@@]2(C)Oc3c(C)c(O)c4c(O)c(c(/C=N/N5CCN(C6CCCC6)CC5)c(O)c4c3C2=O)NC(=O)/C(C)=C\C=C\[C@H](C)[C@H](O)[C@@H](C)[C@@H](O)[C@@H](C)[C@H](OC(C)=O)[C@@H]1C [Rifapentine] | -0.199
6 | Nc1ncn([C@H]2C[C@H](O)[C@@H](CO)O2)c(=O)n1 [Decitabine] | 0.789
7 | CC(=O)CC(c1ccc([N+](=O)[O-])cc1)c1c(O)c2ccccc2oc1=O (stereo not given) [Acenocoumarol] | -0.255
8 | CS(=O)(=O)OCCCCOS(C)(=O)=O [Busulfan] | 1.24
9 | CCCCC/C=C\C/C=C\C/C=C\C=C\[C@@H](O)CCCC(=O)O | -0.257
10 | O=C(O)C1(C(=O)O)CCC1.[NH2-].[NH2-].[Pt+2] [Carboplatin] | 0.428
11 | Oc1cccc(-c2nc(N3CCOCC3)c3oc4ncccc4c3n2)c1 | 1.28
12 | Clc1ccc(CSC(Cn2ccnc2)c2ccc(Cl)cc2Cl)cc1 (stereo not given) [Sulconazole Nitrate] | 0.229
13 | CC(C)(C)NC[C@H](O)COc1nsnc1N1CCOCC1 [(S)-Timolol Maleate] | 1.14
14 | Cc1ccc(/C(=C\CN2CCCC2)c2cccc(/C=C/C(=O)O)n2)cc1 [Acrivastine] | 1.05
15 | Nc1ncn([C@@H]2O[C@H](CO)[C@@H](O)[C@H]2O)c(=O)n1 [Azacytidine] | 0.175
16 | O=c1[nH]cnc2c1ncn2[C@H]1CC[C@@H](CO)O1 [Didanosine] | -0.203
17 | COc1ccnc(C[S+]([O-])c2nc3cc(OC(F)F)ccc3[nH]2)c1OC (stereo not given) [Pantoprazole] | -0.31
18 | C=C1/C(=C\C=C2/CCC[C@]3(C)[C@@H]([C@H](C)/C=C/[C@@H](O)C4CC4)CC[C@@H]23)C[C@@H](O)C[C@@H]1O [Calcipotriene] | -0.612
19 | Cc1cn([C@@H]2C[C@@H](O)[C@H](CO)O2)c(=O)[nH]c1=O [Telbivudine] | -0.757
20 | O=C1CN(/N=C/c2ccc(-c3ccc([N+](=O)[O-])cc3)o2)C(=O)N1 [Dantrolene sodium salt] | 0.134

Row | SMILES | nuclear count per well
21 | Cc1cc(C(=O)NNCc2ccccc2)no1 [Isocarboxazid] | 0.132
22 | OCCOCCN1CCN(C2=Nc3ccccc3Sc3ccccc32)CC1 [Quetiapine Fumarate] | 0.149
23 | C#C[C@]1(O)CC[C@H]2[C@@H]3CCc4cc(OC)ccc4[C@H]3CC[C@@]21C [Mestranol] | -1.59
24 | C[C@]12C=CC(=O)C=C1CC[C@@H]1[C@@H]2[C@@H](O)C[C@@]2(C)[C@H]1CC[C@]2(O)C(=O)CO [Prednisolone] | 0.623
25 | CC1(C)CCC2=C(O1)c1ccccc1C(=O)C2=O [Beta-lapachone] | -8.58
26 | NC(N)=Nc1nc(CSCC/C(N)=N/S(N)(=O)=O)cs1 [Famotidine] | 0.00418
27 | O=C(O)C(=O)O.[NH-][C@@H]1CCCC[C@H]1[NH-].[Pt+2] [Oxaliplatin] | -0.151
28 | CCCCC[C@H](O)/C=C/[C@H]1C(=O)C=C[C@@H]1C/C=C\CCCC(=O)O [Prostaglandin J2] | 0.0931
29 | CCOC(=O)C1=C(C)NC(C)=C(C(=O)OC)C1c1cccc(Cl)c1Cl (stereo not given) [Felodipine] | 0.179
30 | CC(C)(C)C(=O)OCOP(=O)(COCCn1cnc2c(N)ncnc21)OCOC(=O)C(C)(C)C [Adefovir Dipivoxil] | -0.859
31 | Nc1nnc(-c2cccc(Cl)c2Cl)c(N)n1 [Lamotrigine] | -0.337
32 | CC1=C(CC(=O)O)c2cc(F)ccc2/C1=C\c1ccc([S+](C)[O-])cc1 (stereo not given) [Sulindac] | -0.07
33 | CC1(C)S[C@@H]2[C@H](NC(=O)[C@H](N)c3ccc(O)cc3)C(=O)N2[C@H]1C(=O)O [Amoxicillin] | -0.996
34 | CCN(Cc1ccncc1)C(=O)C(CO)c1ccccc1 (stereo not given) [Tropicamide] | 0.487
35 | CCCN[C@H]1CCc2nc(N)sc2C1 [Pramipexole Dihydrochloride Monohydrate] | 0.788
36 | O=C(c1ccc(OCCN2CCCCC2)cc1)c1c(-c2ccc(O)cc2)sc2cc(O)ccc12 [Raloxifene hydrochloride] | 1.29
37 | C1CCC(C(CC2CCCCN2)C2CCCCC2)CC1 (stereo not given) [Perhexiline maleate salt] | -0.947
38 | O=c1cc(N2CCOCC2)oc2c(-c3ccccc3)cccc12 [LY-294,002 hydrochloride] | 0.163
39 | CN(C)c1cc(NC(=O)CNC(C)(C)C)c(O)c2c1C[C@H]1C[C@H]3[C@H](N(C)C)C(O)=C(C(N)=O)C(=O)[C@@]3(O)C(O)=C1C2=O [Tigecycline] | 0.689
40 | COC(=O)[C@H](c1ccccc1Cl)N1CCc2sccc2C1 | 0.376
